Laboratory results as given in PubChem BioAssay (NCATS).
Results filed as inconclusive are left out. A call without a number means that no potency is given here. Activity calls are given as the source filed them. Unless noted, calls follow the shape of the dose curve; as a rule, active = well fitted curve in the direction sought with a large enough effect; inconclusive = small, poorly fitted or top-dose-only effect, or another doubt; inactive = no such curve, though single readings can be large; an effect the other way counts as inactive or inconclusive.

Legend:
[1] = molecular target: Voltage-gated inwardly rectifying potassium channel KCNH2 (Homo sapiens) (UniProt Q12809); test: qHTS Assay for Small Molecule Inhibitors of the Human hERG Channel Activity (AID 588834);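 also: lower thallium flux fluorescence means stronger hERG block; nearly all actives have a fitted effect of over 50% in size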; also: potency is read from the fitted curve at half-maximal effect
Voltage-gated inwardly rectifying potassium channel KCNH2 (Homo sapiens), sequence (Q12809 whole entry, looked up): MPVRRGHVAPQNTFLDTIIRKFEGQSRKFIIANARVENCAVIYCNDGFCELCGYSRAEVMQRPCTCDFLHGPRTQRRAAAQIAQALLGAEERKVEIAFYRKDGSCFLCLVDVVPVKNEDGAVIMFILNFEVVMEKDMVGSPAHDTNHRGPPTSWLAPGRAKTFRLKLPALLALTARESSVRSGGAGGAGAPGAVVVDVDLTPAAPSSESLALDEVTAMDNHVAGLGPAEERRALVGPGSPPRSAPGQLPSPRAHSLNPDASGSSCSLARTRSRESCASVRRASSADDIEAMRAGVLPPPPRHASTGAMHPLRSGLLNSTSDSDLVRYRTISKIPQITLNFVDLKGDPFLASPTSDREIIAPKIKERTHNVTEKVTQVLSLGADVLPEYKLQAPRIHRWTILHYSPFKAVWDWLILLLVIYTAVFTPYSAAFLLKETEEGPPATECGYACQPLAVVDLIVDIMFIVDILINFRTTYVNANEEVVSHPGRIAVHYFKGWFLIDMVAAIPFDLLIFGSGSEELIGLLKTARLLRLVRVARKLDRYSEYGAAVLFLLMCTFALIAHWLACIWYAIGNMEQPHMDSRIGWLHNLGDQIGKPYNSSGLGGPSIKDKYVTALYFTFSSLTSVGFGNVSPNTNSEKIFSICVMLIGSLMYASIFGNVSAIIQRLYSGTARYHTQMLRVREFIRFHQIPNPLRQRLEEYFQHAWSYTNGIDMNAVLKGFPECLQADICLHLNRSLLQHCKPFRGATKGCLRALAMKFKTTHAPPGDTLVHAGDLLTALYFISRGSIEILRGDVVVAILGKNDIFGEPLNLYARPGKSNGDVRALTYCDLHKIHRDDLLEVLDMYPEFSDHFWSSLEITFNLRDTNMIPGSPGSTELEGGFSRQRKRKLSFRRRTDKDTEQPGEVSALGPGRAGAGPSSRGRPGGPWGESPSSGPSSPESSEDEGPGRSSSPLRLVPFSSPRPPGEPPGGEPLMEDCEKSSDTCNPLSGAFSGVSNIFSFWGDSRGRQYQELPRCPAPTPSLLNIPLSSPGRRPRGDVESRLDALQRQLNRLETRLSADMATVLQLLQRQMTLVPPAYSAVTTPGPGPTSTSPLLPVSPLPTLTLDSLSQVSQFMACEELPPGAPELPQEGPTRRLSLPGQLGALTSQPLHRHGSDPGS
Summary of the method: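 hERG block measured as reduced thallium-dye (FluxOR) fluorescence after stimulation buffer addition, read over 2 min. Cells were hERG-BacMam-transduced U2OS exposed to compound ~10 min […]; concentration-response fitted with Hill equation for AC50.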

[2] = molecular target: Luciferin 4-monooxygenase (Photinus pyralis) (UniProt P08659); test: Biochemical firefly luciferase enzyme assay for NPC (AID 624030);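 also: purified P. pyralis luciferase at 10 nM with luciferin and ATP substrate; series mostly up to about 59 µM; nearly all actives have a fitted effect of over 70% in size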
Luciferin 4-monooxygenase (Photinus pyralis), sequence (P08659 whole entry, looked up): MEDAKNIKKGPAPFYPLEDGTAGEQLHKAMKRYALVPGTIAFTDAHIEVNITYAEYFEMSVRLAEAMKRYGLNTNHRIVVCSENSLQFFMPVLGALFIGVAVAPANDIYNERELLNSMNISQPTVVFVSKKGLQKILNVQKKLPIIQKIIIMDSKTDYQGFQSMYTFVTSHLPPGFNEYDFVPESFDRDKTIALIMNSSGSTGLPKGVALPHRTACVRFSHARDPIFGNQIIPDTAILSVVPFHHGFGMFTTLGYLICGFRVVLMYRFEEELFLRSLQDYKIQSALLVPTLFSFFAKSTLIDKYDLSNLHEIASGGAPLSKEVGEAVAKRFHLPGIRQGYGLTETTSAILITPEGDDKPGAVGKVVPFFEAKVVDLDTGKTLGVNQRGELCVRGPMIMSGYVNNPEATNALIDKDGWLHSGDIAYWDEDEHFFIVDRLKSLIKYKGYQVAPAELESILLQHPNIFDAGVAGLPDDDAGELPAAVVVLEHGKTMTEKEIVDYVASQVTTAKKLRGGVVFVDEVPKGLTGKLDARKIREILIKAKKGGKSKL
Summary of the method: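 Purified P. pyralis luciferase at 10 nM in 50 mM Tris Acetate (final), luminescence read within 5 minutes of enzyme addition to compounds. Activity normalised to PTC124 versus DMSO; concentration-response curves classed by r2, magnitude and activity.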

[3] = S16 Schwann cell viability assay (CellTiter-Glo assay) (AID 624031); also: nearly all actives have a fitted effect of over 70% in size; also: potency is read from the fitted curve at half-maximal effect
Summary of the method: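 Parental S16 cells, 24 h compound, 37 °C. ATP-luminescence viability; DMSO = 0% activity, empty wells as reference; curves classified by fit quality and efficacy.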

[4] = S16 Schwann cell PMP22 intronic element firefly luciferase assay (AID 624032); also: nearly all actives have a fitted effect of over 30% in size; also: potency is read from the fitted curve at half-maximal effect
Summary of the method: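 Rat S16 Schwann cells stably carrying firefly luciferase driven by a PMP22 intronic element, in 10% FBS, treated 24 h at 37 C. ONE-Glo luminescence normalized to PTC124 control and DMSO (0%); curves classed by r2, magnitude and activity.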

[5] = S16 Schwann cell PMP22 intronic element beta-lactamase assay (AID 624044; calls by dose curve; also: nearly all actives have a fitted effect of over 15% in size; also: potency is read from the fitted curve at half-maximal effect)
Summary of the method: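 Beta-lactamase reporter under a PMP22 intronic regulatory element in stable S16 rat Schwann cells; 24 h compound exposure. 460 nm blue signal normalized between DMSO (0%) and potassium clavulanate, with 535 nm FRET tracking viability; curves classed by r2 and response.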

| SMILES | Potency [1] | Potency [2] | Potency [3] | Potency [4] | Potency [5] |
| --- | --- | --- | --- | --- | --- |
| C[C@H]1O[C@@H](O[C@H]2CC[C@@]3(C)[C@H](CC[C@@H]4[C@@H]3C[C@@H](O)[C@]3(C)[C@@H](C5=CC(=O)OC5)CC[C@]43O)C2)C[C@H](O)[C@@H]1O[C@H]1C[C@H](O)[C@H](O[C@H]2C[C@H](O)[C@H](O[C@@H]3O[C@H](CO)[C@@H](O)[C@H](O)[C@H]3O)[C@@H](C)O2)[C@@H](C)O1 | inactive | – | – | – | – |
| NS(=O)(=O)c1cc2c(cc1Cl)NC(CC1CCCC1)NS2(=O)=O (stereo unspecified) | inactive | – | – | – | – |
| N[C@H](C(=O)O)[C@@H](O)c1ccc(O)c(O)c1 | inactive | – | – | – | – |
| CC(C(=O)O)c1cccc(Oc2ccccc2)c1 (stereo unspecified) | inactive | – | – | – | – |
| COc1cc(C(=O)N2CCCCCCC2)cc(OC)c1OC | inactive | inactive | – | – | – |
| C=C1c2cccc(O)c2C(O)=C2C(=O)[C@]3(O)C(O)=C(C(N)=O)C(=O)[C@@H](N(C)C)[C@@H]3[C@@H](O)[C@H]12 | inactive | – | – | – | – |
| CCOC(=O)[C@H](CCc1ccccc1)N[C@@H](C)C(=O)N1[C@H](C(=O)O)C[C@@H]2CCC[C@@H]21 | inactive | – | – | – | – |
| O=C(Oc1cccc2cccnc12)c1ccccc1 | inactive | – | – | – | – |
| CC(CNC1CCCCC1)OC(=O)c1ccccc1 (stereo unspecified) | inactive | – | – | – | – |
| Nc1nc(Cl)nc2c1ncn2[C@@H]1O[C@H](CO)[C@@H](O)[C@@H]1F | inactive | – | – | – | – |
| CCN1CCN(C(=O)N[C@@H](C(=O)N[C@@H]2C(=O)N3C(C(=O)O)=C(CSc4nnnn4C)CS[C@H]23)c2ccc(O)cc2)C(=O)C1=O | inactive | – | – | – | – |
| CN(C)CCOC(=O)C(c1ccccc1)C1(O)CCCC1 (stereo unspecified) | inactive | – | – | – | – |
| CC(O)Cn1cnc2c1c(=O)n(C)c(=O)n2C (stereo unspecified) | inactive | – | – | – | – |
| CCc1cc(Cl)c(OC)c(C(=O)NC[C@@H]2CCCN2CC)c1O | 2.82 µM (active) | inactive | – | – | – |
| CCCCCCCCCCC[C@@H](C[C@@H]1OC(=O)[C@H]1CCCCCC)OC(=O)[C@H](CC(C)C)NC=O | inactive | – | – | – | – |
| CCN(CC)CCOC(=O)C(Cc1cccc2ccccc12)CC1CCCO1 (stereo unspecified) | 7.94 µM (active) | – | – | – | – |
| C[C@]12CCC(=O)C=C1C=C[C@@H]1[C@@H]2CC[C@@]2(C)[C@H]1CC[C@@]21CCC(=O)O1 | inactive | – | – | – | – |
| CC(C)Cn1cnc2c1c(=O)n(C)c(=O)n2C | inactive | inactive | – | – | – |
| CC(C)(C)NCC(O)COc1cccc2c1C[C@H](O)[C@H](O)C2 (stereo partly specified) | inactive | – | – | – | – |
| O=C1OC(CN2CCOCC2)CN1/N=C/c1ccc([N+](=O)[O-])o1 (stereo unspecified) | inactive | – | – | – | – |
| COc1ccc(S(=O)(=O)N2c3ccc(Cl)cc3[C@@](O)(c3ccccc3Cl)[C@H]2C(=O)N2CCC[C@@H]2C(N)=O)cc1OC | inactive | – | – | – | – |
| CC(C)[C@@H]1CC[C@@H](C)CC1=O | inactive | – | – | – | – |
| CCCCN1C[C@H](O)[C@@H](O)[C@H](O)[C@H]1CO | inactive | – | – | – | – |
| O=C(O)CCc1nc2ccccc2[nH]1 | inactive | inactive | inactive | inactive | – |

| SMILES | Potency [1] | Potency [2] | Potency [3] | Potency [4] | Potency [5] |
| --- | --- | --- | --- | --- | --- |
| O=C(NC1CCN(CCc2c[nH]c3ccccc23)CC1)c1ccccc1 | 0.891 µM (active) | inactive | inactive | inactive | – |
| Cc1cc(C)cc(OCC2CNC(=O)O2)c1 (stereo unspecified) | inactive | inactive | inactive | inactive | – |
| O=C1C(=O)c2ccccc2C(O)=C1C1CCC(c2ccc(Cl)cc2)CC1 (stereo unspecified) | inactive | inactive | inactive | – | – |
| CCOC(=O)C(C#N)=C(c1ccccc1)c1ccccc1 | inactive | inactive | inactive | – | – |
| O=S(=O)(O)c1ccc(O)cc1 | inactive | inactive | inactive | inactive | – |
| OCc1ccccn1 | inactive | inactive | inactive | inactive | – |
| Cc1c[nH]c2ccccc12 | inactive | inactive | inactive | inactive | – |
| NS(=O)(=O)c1cc(C(=O)O)cc(N2CCCC2)c1Oc1ccccc1 | inactive | inactive | inactive | inactive | – |
| CC(=O)O[C@]1(C(C)=O)CC[C@H]2[C@@H]3C=C(Cl)C4=CC(=O)CC[C@]4(C)[C@H]3CC[C@@]21C | inactive | inactive | inactive | – | – |
| CCc1nn(CCCN2CCN(c3cccc(Cl)c3)CC2)c(=O)n1CCOc1ccccc1 | 1 µM (active) | inactive | – | – | – |
| Cn1c(=O)c2[nH]c(Br)nc2n(C)c1=O | inactive | inactive | inactive | – | – |
| CN(C)CCOC(c1ccc(Cl)cc1)c1ccccn1 (stereo unspecified) | 14.1 µM (active) | inactive | inactive | inactive | – |
| COc1cc(O)c(C(=O)c2ccccc2)cc1S(=O)(=O)O | inactive | inactive | inactive | – | – |
| CCOCCn1c(N2CCCN(C)CC2)nc2ccccc21 | 1 µM (active) | inactive | inactive | inactive | – |
| Cc1cc(NS(=O)(=O)c2ccc(N)cc2)nc(C)n1 | inactive | inactive | inactive | inactive | – |
| CC(C)(Cc1c[nH]c2ccccc12)NCC(O)COc1ccccc1C#N (stereo unspecified) | 2.82 µM (active) | inactive | – | – | – |
| CCCCCCCCNC(C)C(O)c1ccc(SC(C)C)cc1 (stereo unspecified) | 0.631 µM (active) | inactive | 14.4 µM (active) | 22.8 µM (active) | – |
| CC(=O)Nc1ccc(CC(=O)O)cc1 | inactive | inactive | inactive | inactive | – |
| O=C(Nc1ccc([N+](=O)[O-])cc1)Nc1ccc([N+](=O)[O-])cc1 | 14.1 µM (active) | inactive | inactive | – | – |
| CC(C)Cc1ccc(CC(=O)O)cc1 | inactive | inactive | inactive | inactive | – |
| CC(C)CCCC(C)N (stereo unspecified) | inactive | inactive | inactive | inactive | – |
| O=C(O)CCNC(=O)c1ccccc1 | inactive | inactive | inactive | inactive | – |
| CC(=O)OCC(=O)[C@H]1CC[C@H]2[C@@H]3CCC4=CC(=O)CC[C@]4(C)[C@H]3CC[C@]12C | inactive | inactive | inactive | inactive | – |
| c1ccc(-c2nc[nH]c2-c2ccccc2)cc1 | inactive | inactive | inactive | inactive | – |

| SMILES | Potency [1] | Potency [2] | Potency [3] | Potency [4] | Potency [5] |
| --- | --- | --- | --- | --- | --- |
| COc1cc(C(=S)N2CCOCC2)ccc1O | inactive | inactive | inactive | – | – |
| CC[N+](C)(CC)CCOC(=O)C(O)(c1ccccc1)C1CCCCC1 (stereo unspecified) | inactive | inactive | inactive | inactive | – |
| COP(=O)(OC)OC(c1ccc(Cl)cc1)P(=O)(OC)OC (stereo unspecified) | inactive | inactive | inactive | inactive | – |
| CCCc1ncc(C[n+]2ccccc2C)c(N)n1 | inactive | inactive | inactive | inactive | – |
| Cc1ccc(S(=O)(=O)NC(=O)NC2CCCC2)cc1 | inactive | inactive | inactive | inactive | – |
| COc1ccc2c(c1)c1c3n2CCN(C)C3=NCC1 | 3.98 µM (active) | inactive | inactive | inactive | – |
| CCc1ccc(C(=O)C(C)CN2CCCCC2)cc1 (stereo unspecified) | inactive | inactive | inactive | inactive | – |
| FC1(F)C(F)(F)C(F)(F)C2(F)C(F)(F)C(F)(F)C(F)(F)C(F)(F)C2(F)C1(F)F (stereo unspecified) | inactive | inactive | inactive | inactive | – |
| O=C(O)Cc1csc(-c2ccc(Cl)cc2)n1 | inactive | inactive | inactive | – | – |
| CCC(C(=O)OCCOCCN(CC)CC)c1ccccc1 (stereo unspecified) | inactive | inactive | inactive | inactive | – |
| Cc1cccc(C)c1NC(=O)CN1CCCC1 | inactive | inactive | inactive | – | – |
| OC(C#CCN1CCCC1)(c1ccccc1)c1ccccc1 | 22.4 µM (active) | inactive | inactive | inactive | inactive |
| CCOc1ccccc1OCCN[C@H](C)Cc1ccc(OC)c(S(N)(=O)=O)c1 | 14.1 µM (active) | inactive | inactive | inactive | inactive |
| C#C[C@]1(O)CC[C@H]2[C@@H]3CCC4=CC(=O)CC[C@@H]4[C@H]3CC[C@@]21CC | inactive | inactive | inactive | 20.3 µM (active) | inactive |
| CCNC(=O)NCc1cccc(Cl)c1 | inactive | inactive | inactive | inactive | inactive |
| CN1CCN(c2c(F)cc3c(=O)c(C(=O)O)cn4c3c2SCC4)CC1 | inactive | inactive | inactive | inactive | – |
| CC(=O)OC[C@H]1O[C@@H](n2ncc(=O)[nH]c2=O)[C@H](OC(C)=O)[C@@H]1OC(C)=O | inactive | inactive | inactive | inactive | 9.99 µM (active) |
| NC(=O)C1(N2CCCCC2)CCN(CCCC(=O)c2ccc(F)cc2)CC1 | 3.55 µM (active) | inactive | inactive | inactive | inactive |
| O=C1C(CCS(=O)c2ccccc2)C(=O)N(c2ccccc2)N1c1ccccc1 (stereo unspecified) | inactive | inactive | inactive | inactive | inactive |
| CCCCc1cc2ccccc2c(OCCN(C)C)n1 | 7.94 µM (active) | inactive | inactive | inactive | inactive |
| O=C(O)C(Cc1cc(I)c(O)c(I)c1)c1ccccc1 (stereo unspecified) | inactive | inactive | inactive | inactive | inactive |
| CC(C)Nc1cccnc1N1CCN(C(=O)c2cc3cc(NS(C)(=O)=O)ccc3[nH]2)CC1 | 8.91 µM (active) | inactive | inactive | 14.4 µM (active) | inactive |
| NS(=O)(=O)Cc1noc2ccccc12 | inactive | inactive | inactive | inactive | inactive |
| COc1ccc(/C=N/NC(=O)c2ccncc2)cc1OC | inactive | inactive | inactive | inactive | inactive |
